Results: the supplement of paper PMC7411054

Tests used:
Conditions in all cases: treatment time: 24 h
A549-ACTB-RAB5A [1] = test: lowest phenotypically active concentration; higher = less potent
Method in brief: (§1)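 Fifteen reporter lines derived from A549, HepG2 and WPMY1 cells by gene editing, carrying BFP for segmentation plus GFP and RFP/FusionRed markers, were exposed to 0.3, 1, 3 or 9 µM for 24 h in four wells each and imaged live. Live-cell features from each well were normalised to solvent control wells. A well set counted as deviating when ≥3 of 4 wells lay beyond the 95th percentile of control Euclidean distances, and as reproducible when the median replicate Pearson correlation exceeded the 95th percentile of non-replicates. Phenotypic activity was assigned only when both criteria were met.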

A549-GM130-SQSTM1 [2] = test: as above
Method in brief: as §1

A549-TUBA1B-RELA [3] = test: as above
Method in brief: as §1

A549-ACTB-RAB5A [4] = test: phenotypically active (imaging signature differs from DMSO and reproducible) at any of 0.3-9 uM (binary (1 = active, 0 = inactive)); higher = active
Method in brief: as §1

A549-CANX-COX4 = test: as above
Method in brief: as §1

A549-GM130-SQSTM1 [5] = test: as above
Method in brief: as §1

A549-TP53BP1-CLTA = test: as above
Method in brief: as §1

A549-TUBA1B-RELA [6] = test: as above
Method in brief: as §1

HepG2-ACTB-RAB5A [7] = test: as above
Method in brief: as §1

HepG2-CANX-COX4 = test: as above
Method in brief: as §1

HepG2-GM130-SQSTM1 = test: as above
Method in brief: as §1

HepG2-TP53BP1-CLTA = test: as above
Method in brief: as §1

HepG2-TUBA1B-RELA = test: as above
Method in brief: as §1

WPMY1-ACTB-RAB5A = test: as above
Method in brief: as §1

WPMY1-CANX-COX4 [8] = test: as above
Method in brief: as §1

WPMY1-GM130-SQSTM1 = test: as above
Method in brief: as §1

WPMY1-TP53BP1-CLTA = test: as above
Method in brief: as §1

WPMY1-TUBA1B-RELA = test: as above
Method in brief: as §1

HepG2-ACTB-RAB5A [9] = test: lowest phenotypically active concentration; higher = less potent
Method in brief: as §1

WPMY1-CANX-COX4 [10] = test: as above
Method in brief: as §1

SMILES	lowest phenotypically active concentration (A549-ACTB-RAB5A [1])	lowest phenotypically active concentration (A549-GM130-SQSTM1 [2])	lowest phenotypically active concentration (A549-TUBA1B-RELA [3])	phenotypically active (A549-ACTB-RAB5A [4])	phenotypically active (A549-CANX-COX4)	phenotypically active (A549-GM130-SQSTM1 [5])	phenotypically active (A549-TP53BP1-CLTA)	phenotypically active (A549-TUBA1B-RELA [6])	phenotypically active (HepG2-ACTB-RAB5A [7])	phenotypically active (HepG2-CANX-COX4)	phenotypically active (HepG2-GM130-SQSTM1)	phenotypically active (HepG2-TP53BP1-CLTA)	phenotypically active (HepG2-TUBA1B-RELA)	phenotypically active (WPMY1-ACTB-RAB5A)	phenotypically active (WPMY1-CANX-COX4 [8])	phenotypically active (WPMY1-GM130-SQSTM1)	phenotypically active (WPMY1-TP53BP1-CLTA)	phenotypically active (WPMY1-TUBA1B-RELA)	lowest phenotypically active concentration (HepG2-ACTB-RAB5A [9])	lowest phenotypically active concentration (WPMY1-CANX-COX4 [10])
CNCCC(Oc1ccc(C(F)(F)F)cc1)c1ccccc1 (stereo not given) [fluoxetine]	3 µM	9 µM	3 µM	1 (active)	0 (inactive)	1 (active)	1 (active)	1 (active)	0 (inactive)	0 (inactive)	0 (inactive)	1 (active)	1 (active)	0 (inactive)	0 (inactive)	1 (active)	0 (inactive)	0 (inactive)		
C[C@H]1Oc2cc(cnc2N)-c2c(nn(C)c2C#N)CN(C)C(=O)c2ccc(F)cc21	3 µM	1 µM	1 µM	1 (active)	0 (inactive)	1 (active)	1 (active)	1 (active)	1 (active)	1 (active)	1 (active)	1 (active)	1 (active)	0 (inactive)	0 (inactive)	0 (inactive)	1 (active)	0 (inactive)	3 µM	
CSc1ccc2c(c1)N(CCC1CCCCN1C)c1ccccc1S2 (stereo not given) [thioridazine]	3 µM	3 µM	3 µM	1 (active)	0 (inactive)	1 (active)	1 (active)	1 (active)	1 (active)	1 (active)	1 (active)	1 (active)	1 (active)	1 (active)	1 (active)	1 (active)	1 (active)	1 (active)	9 µM	9 µM
CC(C)OC(=O)c1cc2c(OCC(O)CNC(C)(C)C)cccc2[nH]1 (stereo not given)	3 µM	9 µM	3 µM	1 (active)	0 (inactive)	1 (active)	1 (active)	1 (active)	1 (active)	0 (inactive)	0 (inactive)	1 (active)	1 (active)	1 (active)	1 (active)	1 (active)	1 (active)	1 (active)	9 µM	9 µM
NS(=O)(=O)c1nn2cc(-c3ccccc3)nc2s1	9 µM	9 µM		1 (active)	0 (inactive)	1 (active)	1 (active)	0 (inactive)	1 (active)	1 (active)	1 (active)	0 (inactive)	1 (active)	1 (active)	0 (inactive)	1 (active)	1 (active)	1 (active)	9 µM	
